# From article PMC7862700, “An all-to-all approach to the identification of sequence-specific readers for epigenetic DNA modifications on cytosine”
# Tests used:
# Assay in all cases: DAPPL (digital affinity profiling via proximity ligation, sequencing); 10 mM Tris-HCl pH 7.5, 50 mM NaCl, 1 mM DTT, 4% glycerol, room temperature, 30 min; GST-TFs on glutathione beads, 16-mer random dsDNA library, 0.1% formaldehyde crosslink after washing; high values mean tight binding
# [1] = target: T1, FEV (Homo sapiens, UniProt Q99581 1-238); conditions: protein: recombinant; tags: N-terminal GST; dsDNA, one strand shown
# T1 sequence: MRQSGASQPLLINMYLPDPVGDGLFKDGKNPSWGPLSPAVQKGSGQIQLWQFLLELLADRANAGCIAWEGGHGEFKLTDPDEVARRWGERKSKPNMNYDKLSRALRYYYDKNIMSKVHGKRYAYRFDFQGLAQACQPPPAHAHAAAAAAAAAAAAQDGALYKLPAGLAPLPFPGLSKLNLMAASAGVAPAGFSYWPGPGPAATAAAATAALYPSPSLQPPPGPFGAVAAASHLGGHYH
# Procedure, shortened: (§1)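 Human transcription factors were made in yeast as GST fusions, captured on glutathione beads and barcoded with DNA. With a tag-only sample included, the pool was incubated with 200 nmole of a random double-stranded 16-mer DNA library in Tris/NaCl/DTT/glycerol buffer at room temperature for 30 min, then crosslinked with 0.1% formaldehyde after washing, ligated by proximity, amplified and sequenced. For binding signal, each hexamer's read frequency for a factor is divided by its frequency for the tag-only sample.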
# [2] = target: ETV5 (Homo sapiens, UniProt P41161 1-510); conditions: protein: recombinant; tags: N-terminal GST; dsDNA, one strand shown
# Sequence of ETV5 (P41161 whole entry): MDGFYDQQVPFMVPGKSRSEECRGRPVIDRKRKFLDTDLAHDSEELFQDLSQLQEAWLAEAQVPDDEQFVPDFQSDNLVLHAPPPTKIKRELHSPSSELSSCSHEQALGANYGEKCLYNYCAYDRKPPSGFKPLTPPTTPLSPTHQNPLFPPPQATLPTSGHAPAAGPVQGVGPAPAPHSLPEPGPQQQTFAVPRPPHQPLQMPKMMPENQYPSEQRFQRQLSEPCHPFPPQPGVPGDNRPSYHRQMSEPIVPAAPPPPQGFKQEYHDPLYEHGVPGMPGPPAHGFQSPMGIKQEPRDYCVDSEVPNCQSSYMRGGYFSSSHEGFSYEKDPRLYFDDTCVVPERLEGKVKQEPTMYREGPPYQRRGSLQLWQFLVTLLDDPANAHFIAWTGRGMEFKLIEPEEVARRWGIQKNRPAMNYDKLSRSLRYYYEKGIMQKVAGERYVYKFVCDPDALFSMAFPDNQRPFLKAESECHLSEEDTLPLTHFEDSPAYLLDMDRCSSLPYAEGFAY
# Procedure, shortened: as §1
# [3] = target: HSF1 (Homo sapiens, UniProt Q00613 1-529); conditions: protein: recombinant; tags: N-terminal GST; chain copies: 3; dsDNA, one strand shown
# Sequence of HSF1 (Q00613 whole entry): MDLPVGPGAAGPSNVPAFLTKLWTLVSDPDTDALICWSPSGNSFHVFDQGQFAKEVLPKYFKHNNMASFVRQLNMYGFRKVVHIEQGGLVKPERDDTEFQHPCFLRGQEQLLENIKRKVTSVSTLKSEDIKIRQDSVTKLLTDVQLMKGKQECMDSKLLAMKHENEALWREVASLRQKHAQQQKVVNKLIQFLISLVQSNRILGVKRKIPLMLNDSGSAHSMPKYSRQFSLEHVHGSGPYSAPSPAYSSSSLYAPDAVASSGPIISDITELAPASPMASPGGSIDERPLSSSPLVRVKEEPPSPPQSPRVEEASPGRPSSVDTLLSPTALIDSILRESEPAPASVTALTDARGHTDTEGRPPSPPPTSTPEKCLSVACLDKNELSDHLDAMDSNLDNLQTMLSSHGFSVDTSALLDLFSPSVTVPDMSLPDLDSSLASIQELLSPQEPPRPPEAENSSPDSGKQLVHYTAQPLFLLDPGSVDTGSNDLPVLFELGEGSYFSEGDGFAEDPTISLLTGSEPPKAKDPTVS
# Procedure, shortened: as §1
# [4] = target: T2, SPIC (Homo sapiens, UniProt Q8N5J4 1-248); conditions: protein: recombinant; tags: N-terminal GST; dsDNA, one strand shown
# T2 sequence: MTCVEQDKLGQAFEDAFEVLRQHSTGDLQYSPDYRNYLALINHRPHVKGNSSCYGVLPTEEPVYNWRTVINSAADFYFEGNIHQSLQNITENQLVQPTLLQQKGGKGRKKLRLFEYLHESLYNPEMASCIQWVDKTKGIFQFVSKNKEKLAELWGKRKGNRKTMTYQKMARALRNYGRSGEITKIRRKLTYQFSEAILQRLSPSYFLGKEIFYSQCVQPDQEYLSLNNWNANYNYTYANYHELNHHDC
# Procedure, shortened: as §1
# [5] = target: ELF4 (Homo sapiens, UniProt Q99607 1-663); conditions: protein: recombinant; tags: N-terminal GST; dsDNA, one strand shown
# Sequence of ELF4 (Q99607 whole entry): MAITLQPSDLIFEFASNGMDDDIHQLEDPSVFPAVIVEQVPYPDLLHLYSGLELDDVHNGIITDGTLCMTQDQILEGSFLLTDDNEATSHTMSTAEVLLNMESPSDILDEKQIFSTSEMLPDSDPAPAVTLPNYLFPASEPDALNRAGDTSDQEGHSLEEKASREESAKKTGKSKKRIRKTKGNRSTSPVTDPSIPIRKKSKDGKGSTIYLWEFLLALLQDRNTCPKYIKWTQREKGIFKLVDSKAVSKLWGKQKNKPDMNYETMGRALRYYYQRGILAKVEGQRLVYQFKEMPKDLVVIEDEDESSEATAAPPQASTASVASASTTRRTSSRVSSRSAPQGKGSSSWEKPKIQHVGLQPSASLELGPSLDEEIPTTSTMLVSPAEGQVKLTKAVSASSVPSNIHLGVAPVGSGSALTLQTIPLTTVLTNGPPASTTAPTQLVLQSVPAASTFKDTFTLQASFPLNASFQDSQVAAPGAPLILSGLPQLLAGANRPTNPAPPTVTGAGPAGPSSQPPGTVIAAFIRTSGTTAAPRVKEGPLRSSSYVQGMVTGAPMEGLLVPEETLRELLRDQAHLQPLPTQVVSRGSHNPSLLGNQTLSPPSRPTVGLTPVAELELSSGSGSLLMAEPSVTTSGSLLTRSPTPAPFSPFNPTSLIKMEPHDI
# Procedure, shortened: as §1
# [6] = target: T3, ELK4 (Homo sapiens, UniProt P28324-2 1-405); conditions: protein: recombinant; tags: N-terminal GST; dsDNA, one strand shown
# T3 sequence: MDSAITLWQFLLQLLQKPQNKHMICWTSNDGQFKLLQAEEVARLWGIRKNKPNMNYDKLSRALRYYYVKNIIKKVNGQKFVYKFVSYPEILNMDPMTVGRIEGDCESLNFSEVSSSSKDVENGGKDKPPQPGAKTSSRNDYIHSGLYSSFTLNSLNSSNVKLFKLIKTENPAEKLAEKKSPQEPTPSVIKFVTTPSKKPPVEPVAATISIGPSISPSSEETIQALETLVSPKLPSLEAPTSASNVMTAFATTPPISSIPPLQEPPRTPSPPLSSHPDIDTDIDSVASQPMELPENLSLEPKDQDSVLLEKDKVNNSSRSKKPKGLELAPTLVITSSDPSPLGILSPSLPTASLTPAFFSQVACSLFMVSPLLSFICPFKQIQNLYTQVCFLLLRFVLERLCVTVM
# Procedure, shortened: as §1
# [7] = target: T4, ETV2 (Homo sapiens, UniProt O00321 1-342); conditions: protein: recombinant; tags: N-terminal GST; dsDNA, one strand shown
# T4 sequence: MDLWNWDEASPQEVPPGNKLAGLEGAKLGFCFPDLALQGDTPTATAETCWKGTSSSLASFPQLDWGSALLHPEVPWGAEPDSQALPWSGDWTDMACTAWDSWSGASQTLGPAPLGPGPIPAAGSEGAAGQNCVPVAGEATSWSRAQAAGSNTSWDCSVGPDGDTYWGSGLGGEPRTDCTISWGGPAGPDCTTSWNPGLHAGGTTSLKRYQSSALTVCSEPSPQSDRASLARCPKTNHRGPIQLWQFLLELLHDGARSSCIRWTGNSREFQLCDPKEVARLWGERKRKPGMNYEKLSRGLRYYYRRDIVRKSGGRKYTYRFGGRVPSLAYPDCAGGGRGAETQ
# Procedure, shortened: as §1
# [8] = target: T5, ELF3 (Homo sapiens, UniProt P78545 1-371); conditions: protein: recombinant; tags: N-terminal GST; dsDNA, one strand shown
# T5 sequence: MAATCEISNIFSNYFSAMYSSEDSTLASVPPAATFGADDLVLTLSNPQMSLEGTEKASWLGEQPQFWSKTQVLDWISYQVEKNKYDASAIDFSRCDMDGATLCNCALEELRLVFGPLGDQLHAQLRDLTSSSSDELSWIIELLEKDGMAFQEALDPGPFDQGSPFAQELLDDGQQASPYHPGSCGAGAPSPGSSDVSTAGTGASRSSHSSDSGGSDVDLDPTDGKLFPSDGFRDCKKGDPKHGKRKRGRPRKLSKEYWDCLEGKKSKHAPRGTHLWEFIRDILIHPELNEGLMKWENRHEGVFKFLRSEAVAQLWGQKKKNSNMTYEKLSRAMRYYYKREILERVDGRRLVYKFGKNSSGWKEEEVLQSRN
# Procedure, shortened: as §1
# [9] = target: CRX (Homo sapiens, UniProt O43186 1-299); conditions: protein: recombinant; tags: N-terminal GST; dsDNA, one strand shown
# Sequence of CRX (O43186 whole entry): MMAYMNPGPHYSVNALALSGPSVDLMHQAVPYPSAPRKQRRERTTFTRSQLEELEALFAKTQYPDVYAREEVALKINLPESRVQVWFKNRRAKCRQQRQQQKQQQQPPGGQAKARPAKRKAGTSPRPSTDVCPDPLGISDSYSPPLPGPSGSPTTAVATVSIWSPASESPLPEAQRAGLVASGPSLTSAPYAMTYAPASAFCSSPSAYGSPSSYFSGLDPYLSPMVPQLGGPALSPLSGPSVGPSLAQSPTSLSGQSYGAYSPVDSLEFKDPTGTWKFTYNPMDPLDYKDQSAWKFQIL
# Procedure, shortened: as §1
sequence,measurement,setting,value
ATTTGG,binding signal,[1],"1.4 fold enrichment (6-mer frequency, TF over GST control)"
same,binding signal,[2],"1.36 fold enrichment (6-mer frequency, TF over GST control)"
same,binding signal,[3],"1.5 fold enrichment (6-mer frequency, TF over GST control)"
same,binding signal,[4],"1.34 fold enrichment (6-mer frequency, TF over GST control)"
same,binding signal,[5],"1.26 fold enrichment (6-mer frequency, TF over GST control)"
same,binding signal,[6],"1.43 fold enrichment (6-mer frequency, TF over GST control)"
same,binding signal,[7],"1.37 fold enrichment (6-mer frequency, TF over GST control)"
same,binding signal,[8],"1.44 fold enrichment (6-mer frequency, TF over GST control)"
same,binding signal,[9],"1.73 fold enrichment (6-mer frequency, TF over GST control)"
